The values that follow come from PubChem BioAssay.

The source made the active and inactive calls.

The target in one test is Albumin (Bos taurus) (UniProt P02769). In words: bovine serum albumin binders on microarray, profiling panel, artefact control for SMM control protein annotation, biochemical, small-molecule microarray, Alexa647 label, 635/667 nm fluorescence (AID 1118).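 Further: score merges 667 nm emission intensity and signal-to-noise per printed compound spot.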 To be noted: BSA-A647 binding, fluorescence 635 nm, higher = more signal.
A short description of test [1]: small-molecule microarray binders of probe aXIP, primary screen, biochemical, NeuroSMM set, 635/667 nm fluorescence (AID 1119).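 Further: probe is the protein aXip251-270 applied at 1 µg/mL to compound-printed slides; binding of probe to printed compounds measured as 667 nm fluorescence plus signal to noise.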 Particulars: higher = more signal, called active from +8 up or from −8 down.
Test [2] can be described thus: small-molecule binders of probe aNOTCH3, primary screen, biochemical, small-molecule microarray, 635/667 nm fluorescence (AID 1120).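 Further: probe is a biotin-tagged antibody raised against NOTCH3 rather than NOTCH3 protein; score merges spot fluorescence near 667 nm with spot signal to noise.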 To be noted: higher = more signal.
A short description of test [3]: small-molecule binders of probe aNOTCH2, primary screen, biochemical, small-molecule microarray, 635/667 nm fluorescence (AID 1121).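 Further: score merges feature fluorescence read at 667 nm with its signal to noise.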 To be noted: higher = more signal.
Test [4] has as its target Carbonic anhydrase 2 (Homo sapiens) (UniProt P00918). Put plainly: CAII small-molecule binders, profiling panel, biochemical, small-molecule microarray, Alexa647-labelled CAII (AID 1122). Particulars: CAII-A647 binding fluorescence, higher = more signal.
A short description of test [5]: COS7 lysate on small-molecule microarray, probe aHis, 635 nm (AID 1123).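 Further: z-score combines 667nm fluorescence intensity with signal-to-noise per printed compound spot.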 To be noted: COS7 cell lysate, fluorescence, higher = more signal.
Test [6] can be described thus: compound binding in COS7 lysate, probe aLAP1, primary screen, cell lysate, small-molecule microarray (AID 1124).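 Further: lysate comes from COS7 cells expressing LAP1 and is applied at 0.3 µg/mL; score merges spot fluorescence near 667 nm with signal-to-noise over triplicate slides.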 To be noted: probe aLAP1, fluorescence, higher = more signal.
The next test has as its system Sam68 (KHDRBS1). In words: Sam68 small-molecule binders, primary screen, biochemical, small-molecule microarray, 635 nm fluorescence (AID 1125).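 Further: score merges 667 nm channel intensity with signal to noise over triplicate slides.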 To be noted: small-molecule microarray binding, higher = more signal.
Test [7] relates to Chordin-like protein 2 (CHRDL2). Put plainly: CHRDL2 small-molecule binders, primary screen, biochemical, small-molecule microarray, 635 nm fluorescence (AID 1126).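 Further: printed compound slides probed with Chrdl2 protein at 4 µg/mL for 1 h at 4 C; score merges 667 nm emission intensity with signal to noise over three replicate slides.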 Particulars: small-molecule microarray binding, fluorescence 635 nm; higher = more signal.
Test [8] addresses Concanavalin-A (Canavalia ensiformis) (UniProt P02866). In words: ConA small-molecule binders, primary screen, artefact control for SMM control protein annotation, biochemical, small-molecule microarray, Alexa647 label, 635 nm (AID 1127).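 Further: z combines 667 nm emission intensity with signal-to-noise across three replicate slides.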 To be noted: ConA-A647 binding fluorescence, higher = more signal.
Test [9] is described as follows: anti-His antibody binders, primary screen, artefact control for SMM control protein annotation, biochemical, small-molecule microarray, 635 nm fluorescence (AID 1128).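 Further: score merges feature fluorescence with signal-to-noise for each printed compound spot.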 Particulars: anti-His Alexa647 antibody binding, higher = more signal.
Test [10] concerns Human papillomavirus type 1a E7 protein (residues 1-88). Put plainly: HPV1a E7 small-molecule binders, primary screen, biochemical, small-molecule microarray, residues 1-88, 635 nm (AID 1129). To be noted: small-molecule microarray binding, fluorescence 635 nm; higher = more signal.
For test [11], the target named is Focal adhesion kinase 1 (Homo sapiens) (UniProt Q05397). Put plainly: small-molecule microarray binders of FAK, primary screen, biochemical, 635/667 nm fluorescence, BSA, DTT (AID 1130).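 Further: composite of spot emission at 667 nm and signal to noise over triplicate slides.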 To be noted: PTK2 binding, 635 nm fluorescence, higher = more signal.
In test [12] the test system is Fibrinogen (Alexa647-labelled). In words: fibrinogen binders on compound microarrays, profiling panel, artefact control for SMM control-protein annotation, biochemical, small-molecule microarray, 635/667 nm fluorescence (AID 1131).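 Further: z-score merges 667 nm fluorescence with per-spot signal-to-noise over triplicate slides.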 To be noted: fibrinogen-A647 binding fluorescence, higher = more signal.
Test [13] deals with Follistatin (Homo sapiens) (UniProt P19883). In words: follistatin binders on small-molecule microarrays, primary screen, biochemical, small-molecule microarray, 635/667 nm fluorescence (AID 1132). To be noted: FST binding, 635 nm fluorescence, higher = more signal.
Test [14] concerns the target Fibroblast growth factor 2 (Homo sapiens) (UniProt P09038). Put plainly: FGF2 binders on small-molecule microarrays, primary screen, biochemical, small-molecule microarray, 635/667 nm fluorescence (AID 1133). To be noted: small-molecule microarray binding, FGF2, fluorescence 635/667; higher = more signal.
The nature of test [15]: mitochondrial membrane potential change in A549 cells, profiling panel, cell-based, JC-1 fluorescence, basal, 24 h, 100 nL (AID 1138).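 Further: A549 lung adenocarcinoma cells under basal conditions with no added stimulus; test concentration not given here.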 Particulars: higher = more signal.
In the next test the test system is Lefty1. Put plainly: Lefty1 binders on small-molecule microarrays, primary screen, biochemical, small-molecule microarray, 635/667 nm fluorescence (AID 1139). Particulars: small-molecule microarray binding, fluorescence 635/667; higher = more signal.
Test [16] concerns wheat germ agglutinin (Triticum aestivum), Alexa647-labelled. Put plainly: wheat germ agglutinin binders on compound microarrays, profiling panel, artefact control for SMM control-protein annotation, biochemical, small-molecule microarray, 635/667 nm fluorescence (AID 1140).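 Further: score merges 667 nm feature emission with signal to noise over triplicate slides.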 To be noted: WGA-A647 binding, 635 nm fluorescence, higher = more signal.
Test [17] concerns the target Luciferin 4-monooxygenase (Photinus pyralis) (UniProt P08659). In words: firefly luciferase enzyme inhibitors, primary screen, biochemical, luminescence, purified enzyme, 2006 set (AID 1141).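 Further: cell-free assay with purified firefly luciferase at 100 ng per well in PBS; test concentration not given here.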 To be noted: SteadyGlo luminescence, 30 min, higher = more signal, called active from +8 up or from −8 down.

Concanavalin-A (Canavalia ensiformis), sequence (P02866 whole entry, looked up): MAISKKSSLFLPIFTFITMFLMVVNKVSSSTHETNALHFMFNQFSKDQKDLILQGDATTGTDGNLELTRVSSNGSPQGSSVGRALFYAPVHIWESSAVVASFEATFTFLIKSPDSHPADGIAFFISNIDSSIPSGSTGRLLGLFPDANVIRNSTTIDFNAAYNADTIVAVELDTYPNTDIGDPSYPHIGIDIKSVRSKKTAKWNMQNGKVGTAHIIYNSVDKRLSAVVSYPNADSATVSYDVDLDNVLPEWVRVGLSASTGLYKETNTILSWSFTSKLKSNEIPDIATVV
Luciferin 4-monooxygenase (Photinus pyralis), sequence (P08659 whole entry, looked up): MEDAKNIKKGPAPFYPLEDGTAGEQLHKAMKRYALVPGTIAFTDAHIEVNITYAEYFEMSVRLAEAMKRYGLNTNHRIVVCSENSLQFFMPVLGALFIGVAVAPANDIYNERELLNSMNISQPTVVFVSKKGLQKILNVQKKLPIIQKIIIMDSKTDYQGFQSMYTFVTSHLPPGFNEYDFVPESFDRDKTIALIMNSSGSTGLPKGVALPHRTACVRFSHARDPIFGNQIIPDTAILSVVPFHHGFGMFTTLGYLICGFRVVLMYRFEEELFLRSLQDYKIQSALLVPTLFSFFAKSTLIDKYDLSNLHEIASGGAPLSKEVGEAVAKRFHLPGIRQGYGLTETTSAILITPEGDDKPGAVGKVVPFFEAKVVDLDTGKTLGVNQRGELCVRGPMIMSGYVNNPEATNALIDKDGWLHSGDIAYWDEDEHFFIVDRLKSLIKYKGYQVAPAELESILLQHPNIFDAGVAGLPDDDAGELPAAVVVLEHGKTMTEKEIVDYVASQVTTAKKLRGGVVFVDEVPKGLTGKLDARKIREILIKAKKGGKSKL
Fibroblast growth factor 2 (Homo sapiens), sequence (P09038 whole entry, looked up): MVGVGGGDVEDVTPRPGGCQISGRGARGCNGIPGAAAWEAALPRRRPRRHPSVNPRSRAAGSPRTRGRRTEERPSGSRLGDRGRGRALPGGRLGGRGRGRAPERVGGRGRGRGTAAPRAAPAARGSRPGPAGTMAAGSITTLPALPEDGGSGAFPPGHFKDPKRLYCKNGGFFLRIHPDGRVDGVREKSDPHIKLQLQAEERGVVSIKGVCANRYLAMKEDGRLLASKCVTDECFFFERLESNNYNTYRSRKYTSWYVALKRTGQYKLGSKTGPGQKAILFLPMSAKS
Albumin (Bos taurus), sequence (P02769 whole entry, looked up): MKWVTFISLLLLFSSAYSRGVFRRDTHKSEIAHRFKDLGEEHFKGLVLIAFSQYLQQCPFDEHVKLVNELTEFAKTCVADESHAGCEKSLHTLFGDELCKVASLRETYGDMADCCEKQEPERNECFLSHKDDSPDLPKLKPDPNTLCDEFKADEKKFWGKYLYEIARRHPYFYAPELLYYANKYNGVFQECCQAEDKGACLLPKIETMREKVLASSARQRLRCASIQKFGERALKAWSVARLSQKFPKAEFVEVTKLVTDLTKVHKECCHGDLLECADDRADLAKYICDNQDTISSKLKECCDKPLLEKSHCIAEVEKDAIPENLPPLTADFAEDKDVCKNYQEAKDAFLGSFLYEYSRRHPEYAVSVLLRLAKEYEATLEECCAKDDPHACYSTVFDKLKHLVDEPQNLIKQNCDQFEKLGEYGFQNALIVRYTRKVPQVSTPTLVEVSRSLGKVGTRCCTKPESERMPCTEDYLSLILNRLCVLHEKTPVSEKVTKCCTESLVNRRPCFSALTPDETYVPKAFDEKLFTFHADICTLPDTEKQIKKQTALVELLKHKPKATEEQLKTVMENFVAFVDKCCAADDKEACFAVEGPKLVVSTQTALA
Focal adhesion kinase 1 (Homo sapiens), sequence (Q05397 whole entry, looked up): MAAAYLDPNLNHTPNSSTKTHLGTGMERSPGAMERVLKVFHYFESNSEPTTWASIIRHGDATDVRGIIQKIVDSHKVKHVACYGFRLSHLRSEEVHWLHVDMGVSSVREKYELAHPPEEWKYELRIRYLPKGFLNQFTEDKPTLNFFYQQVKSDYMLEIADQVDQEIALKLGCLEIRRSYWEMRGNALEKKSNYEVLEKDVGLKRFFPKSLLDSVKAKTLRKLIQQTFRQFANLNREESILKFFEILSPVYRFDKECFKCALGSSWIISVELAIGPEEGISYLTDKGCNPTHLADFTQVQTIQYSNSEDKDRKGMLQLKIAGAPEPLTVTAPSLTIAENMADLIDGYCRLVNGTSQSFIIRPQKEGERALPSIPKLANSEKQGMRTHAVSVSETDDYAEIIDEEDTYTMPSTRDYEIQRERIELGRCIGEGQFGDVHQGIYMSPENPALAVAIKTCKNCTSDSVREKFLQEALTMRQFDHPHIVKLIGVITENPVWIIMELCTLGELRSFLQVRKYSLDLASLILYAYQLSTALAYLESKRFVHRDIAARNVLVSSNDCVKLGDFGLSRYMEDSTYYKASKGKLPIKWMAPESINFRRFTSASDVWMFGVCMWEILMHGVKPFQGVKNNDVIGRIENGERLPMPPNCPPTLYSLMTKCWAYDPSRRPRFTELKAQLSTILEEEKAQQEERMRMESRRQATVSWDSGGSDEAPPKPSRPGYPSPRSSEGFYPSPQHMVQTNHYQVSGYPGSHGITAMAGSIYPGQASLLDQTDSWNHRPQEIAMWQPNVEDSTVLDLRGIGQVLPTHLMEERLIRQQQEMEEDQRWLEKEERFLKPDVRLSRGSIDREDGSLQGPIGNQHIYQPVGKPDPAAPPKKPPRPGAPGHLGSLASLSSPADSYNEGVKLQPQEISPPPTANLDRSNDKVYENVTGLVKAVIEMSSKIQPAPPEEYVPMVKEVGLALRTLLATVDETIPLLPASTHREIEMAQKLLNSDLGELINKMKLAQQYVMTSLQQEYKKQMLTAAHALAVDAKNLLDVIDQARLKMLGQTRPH
Follistatin (Homo sapiens), sequence (P19883 whole entry, looked up): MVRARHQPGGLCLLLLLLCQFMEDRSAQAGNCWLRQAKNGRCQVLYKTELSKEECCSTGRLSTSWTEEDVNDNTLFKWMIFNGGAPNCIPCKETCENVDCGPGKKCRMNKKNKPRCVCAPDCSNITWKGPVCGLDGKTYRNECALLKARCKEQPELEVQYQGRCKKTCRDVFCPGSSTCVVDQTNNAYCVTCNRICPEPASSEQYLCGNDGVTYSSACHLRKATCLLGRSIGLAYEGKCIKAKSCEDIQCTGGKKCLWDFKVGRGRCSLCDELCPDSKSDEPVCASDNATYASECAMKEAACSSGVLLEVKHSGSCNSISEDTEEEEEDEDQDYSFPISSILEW

As to `O=C1O[C@@H](c2ccccc2)[C@@H](c2ccccc2)N2[C@@H](c3ccc(O)cc3)[C@]3(C(=O)Nc4ccc(C#CC5(O)CCCCCC5)cc43)[C@@H](C(=O)N3CCCCCCC3)[C@H]12`, the composite z-score with Albumin (Bos taurus) amounted to 0.748; in test [2], 2.12; in test [3] it was 1.06; in [4], 0.742; in [5], 3.88; in test [6], 0.894. Further, the composite z-score in the test on Sam68 (KHDRBS1) was determined as 1.33; in [7], 1.55; in [8] it was 1.12; in test [9], 1.47; in test [10] it was 1.26; in [11], 2.74. Further, the composite z-score in test [12] is 0.962; in [13], 1.47; in [14], 1.62; in the test on Lefty1 it was 1.68; in test [16], 1.4. In addition, the composite Z-score in [1] was 6.76 (inactive). In addition, the z-score in [15] is -0.15; in test [17], -0.593 (inactive).

For `O=C1O[C@H](c2ccccc2)[C@H](c2ccccc2)N2[C@H]1[C@@H](C(=O)O)[C@]1(C(=O)Nc3ccc(C#CC4=CCCCC4)cc31)[C@H]2c1ccc(OCCO)cc1`, the composite z-score with Albumin (Bos taurus) is 0.638; in test [2], 0.133; in test [3] it was -0.0523; in [4] it was 0.537; in [5] it was 2.01; in [6], 1.48. The composite z-score worked out at 1.29 in the test with Sam68 (KHDRBS1); 0.494 in [7]; 1.18 in test [8]; 0.463 in test [9]; 1.24 in test [10]; 0.638 in test [11]. The composite z-score was 0.98 in test [12]; 1.26 in [13]; 0.919 in test [14]; 1.28 in the test on Lefty1; 1.1 in [16]. The composite Z-score in test [1] is 0.0759 (inactive). Besides, the z-score in test [15] was -2.57; in test [17], -9.5 (active).

On to `COCCOC(=O)N1C(=O)[C@@]2(c3cc(C#CCNC(N)=O)ccc31)[C@H](c1ccc(O)cc1)N1[C@H](c3ccccc3)[C@H](c3ccccc3)OC(=O)[C@H]1[C@@H]2C(=O)Nc1nc2ccccc2s1`, for which the composite z-score with Albumin (Bos taurus) was 0.0631; in [2], 0.111; in test [3], -0.0432; in [4] it was 0.266; in [5], 1.17; in test [6], 0.243. For the same molecule, the composite z-score in the test on Sam68 (KHDRBS1) was determined as 0.942; in test [7], 0.554; in [8], 1.09; in test [9] it was 0.0698; in test [10], 0.967; in test [11], 0.387. Moreover, the composite z-score in test [12] turned out to be 0.558; in [13], 1.33; in [14], 1.2; with Lefty1 it was 0.851; in [16], 0.785. The composite Z-score in [1] was -0.162 (inactive). For the same molecule, the results for the z-score in test [15] and in test [17] were -1.91 and -2.38 (inactive), respectively.

On to `C=CCNC(=O)[C@@H]1[C@H]2C(=O)O[C@H](c3ccccc3)[C@H](c3ccccc3)N2[C@H](c2ccc(O)cc2)[C@@]12C(=O)N(C(=O)OCCOC)c1ccccc12`, for which the composite z-score is 0.752 in the test with Albumin (Bos taurus); -0.0716 in test [2]; -0.143 in [3]; 0.519 in [4]; 2.23 in [5]; 0.334 in test [6]. Further, the composite z-score in the test with Sam68 (KHDRBS1) is 1.28; in [7] it was -0.49; in test [8] it was -0.18; in test [9], 1.92; in [10], 1.21; in [11], 0.419. Further, the composite z-score in [12] is 0.945; in [13] it was 0.714; in test [14], -0.145; in the test with Lefty1 it was 0.522; in [16] it was 0.795. In test [1], the composite Z-score is -0.155 (inactive). Besides, the z-score is -0.595 in test [15] and -0.355 (inactive) in test [17].

In the case of `[N-]=[N+]=NCc1ccccc1C[C@@]1(C(=O)NCC(O)CO)N=C(c2ccc(OCCCO)cc2)O[C@@H]1c1ccccc1CN=[N+]=[N-]` (stereo not given in full), the composite z-score was 1.01 in the test with Albumin (Bos taurus); 0.319 in [2]; -0.0335 in [3]; 0.546 in test [4]; 3.29 in [5]; -0.0011 in [6]. Also, the composite z-score in the test with Sam68 (KHDRBS1) is 1.29; in [7] it was -0.257; in [8], 1.1; in test [9], -0.0645; in [10], 1.23; in [11], 0.919. Besides, the composite z-score in test [12] was 0.971; in test [13] it was 1.28; in test [14], 1.6; in the test with Lefty1 it was -0.83; in test [16], 0.91. In addition, the composite Z-score in test [1] is -0.082 (inactive). Besides, the values for the z-score in test [15] and in [17] were 0.16 and 0.782 (inactive), respectively.

On to `COCCOC(=O)N1C(=O)[C@@]2(c3cc(C#CCC(C(=O)OC)C(=O)OC)ccc31)[C@H](c1ccc(O)cc1)N1[C@H](c3ccccc3)[C@H](c3ccccc3)OC(=O)[C@H]1[C@@H]2C(N)=O`, for which the composite z-score with Albumin (Bos taurus) is 0.47; in test [2], -0.0647; in test [3], 0.0232; in test [4] it was 0.438; in [5] it was 1.2; in [6] it was 0.647. Also, the composite z-score in the test on Sam68 (KHDRBS1) turned out to be 1.31; in test [7] it was 0.778; in [8], 0.859; in [9], 1.54; in test [10] it was 1.23; in [11], 0.242. In addition, the composite z-score amounted to 0.75 in test [12]; 0.857 in test [13]; 1.33 in [14]; 0.366 with Lefty1; 0.252 in test [16]. For the same molecule, the composite Z-score in [1] was 1.07 (inactive). For the same molecule, the z-score in test [15] is -0.82; in [17], -0.78 (inactive).

As to `C=CC(COC(C)=O)NS(=O)(=O)c1ccc(Br)cc1` (stereo not given), the composite z-score in the test with Albumin (Bos taurus) is -0.68; in test [2] it was -0.0337; in [3], -0.133; in test [4] it was -0.0235; in test [5] it was -0.01; in test [6] it was 0.0423. Also, the composite z-score with Sam68 (KHDRBS1) is 0.591; in [7], 0.912; in test [8], 0.682; in test [9], 0.192; in test [10] it was 0.971; in test [11], -0.271. In addition, the composite z-score in test [12] turned out to be 0.596; in [13], 0.902; in test [14], 0.608; in the test on Lefty1 it was 0.673; in [16], 0.0285. For the same molecule, the composite Z-score in test [1] was 0.0518 (inactive). The z-score is 0.499 in [15] and -0.481 (inactive) in test [17].

With `C=CCOC(=O)[C@H]1[C@@H]2C(=O)O[C@@H](c3ccccc3)[C@@H](c3ccccc3)N2[C@@H](c2ccc(OCCOC(=O)[C@@H]3C[C@@H]4C(=O)NCC(=O)N4[C@@H]3c3ccc(O)cc3)cc2)[C@]12C(=O)Nc1ccccc12`, the composite z-score with Albumin (Bos taurus) is 0.212; in test [2], 0.0006; in test [3], -0.168; in [4], 0.475; in [5] it was 2.45; in test [6], 0.537. The composite z-score in the test on Sam68 (KHDRBS1) stood at 1.29; in test [7] it was 1.32; in test [8], 1.11; in test [9], 1.56; in test [10], 1.19; in [11] it was 0.564. Besides, the composite z-score is 0.478 in test [12]; 1.35 in test [13]; 1.72 in test [14]; 1.18 in the test on Lefty1; -0.233 in test [16]. Also, in [1], the composite Z-score was 1.07 (inactive). Moreover, the z-score in test [15] is -1.43; in [17], -2.56 (inactive).
